Inconclusive results are not listed. Where a call stands in place of a potency, no number is given. Calls of active or inactive are those of the source. The call rests on the fitted dose curve.
Potency means the concentration at half of the fitted maximal effect.

This test in a line: cAMP Responsive Elements (CRE) small molecule agonists, cell-based qHTS assay (AID 1963590). Particulars: CRE-bla HEK293T, beta-lactamase FRET ratio, 3 h; series mostly up to 92.4 µM. An excerpt:
U.S. Tox21 Program National Center for Advancing Translational Sciences [NCATS] Division of Preclinical Innovation [DPI] U.S. Environmental Protection Agency [EPA] National Institutes of Environmental Health Sciences [NIEHS] National Toxicology Program [NTP] U.S. Food and Drug Administration [FDA] Tox21 Assay Overview: CREB (cyclic-AMP Responsive Element Binding Protein) is a cellular transcription factor. It binds to certain DNA sequences called cAMP Responsive Elements (CRE) and regulates the transcription of the genes. […] This cell line can be used to find agonists/antagonists of the cyclic AMP signaling pathway. The activation of the report gene under culture conditions can be detected by fluorescence intensity. This cell line has been used to screen the Tox21 10K compound library to identify agonists that induce oxidative stress.
Tox21 Assay Protocol Summary: CRE-bla Hek 293T cells were suspended in assay medium (DMEM containing 10% dialyzed FBS, 0.1 mM NEAA, 1 mM sodium pyruvate and 25 mM HEPES) and dispensed at 2,000 cells/5 uL /well into 1536-well black wall/clear bottom plates using a Multidrop Combi (ThermoFisher Scientific, Waltham, MA) dispenser. After the assay plates were incubated at 37 C/5% CO2 for 18 hrs, 23 nL of compounds dissolved in DMSO, positive controls or DMSO only was transferred to the assay plate by a pintool workstation (Kalypsys, San Diego, CA). After the plates were incubated at 37 C/5% CO2 for 3 hrs, 1 uL of LiveBLAzer B/G FRET substrate (Invitrogen, Carlsbad, CA) was added to each well using Bioraptr Flying Reagent Dispenser (FRD, Aurora Discovery, San Diego, CA). The plates were incubated at room temperature for 2 h.
Take `CC(C)C(=O)OCCc1ccccc1`: the Potency result is “inactive”. As to `COc1cc(C(C)=O)ccc1OCCCN1CCC(c2noc3cc(F)ccc23)CC1`, the Potency entry was “inactive”.

As for `CC(C)(C)C1CCCCC1=O` (stereo not given), the Potency entry is “inactive”. As to `Nc1ccc(-c2ccc(F)cc2)cc1`, the Potency result was “inactive”.

In the case of `CCN(CC)CCNC(C(=O)OCCC(C)C)c1ccccc1` (stereo not given), the Potency entry is “inactive”.

As to `CC1=CC(C)C(C=O)C(C)C1` (stereo not given), the Potency entry is “inactive”. In the case of `c1ccc2sc(SN3CCOCC3)nc2c1`, the Potency entry is “inactive”.

As to `CC(C)(C)CCCCCCOC(=O)c1ccccc1C(=O)OCCCCCCC(C)(C)C`, the Potency result was “inactive”.

`c1ccc2sc(SN(C3CCCCC3)C3CCCCC3)nc2c1`: the Potency result is “inactive”.

For `CSc1c(Cl)c(Cl)c(Cl)c(Cl)c1Cl`, the Potency entry is “inactive”. In the case of `CC(=O)NNC(C)=O` it was “inactive”; in that of `O=[N+]([O-])c1cc(N(CCO)CCO)ccc1NCCO`, “inactive”. Regarding `Cc1ccc(NC=O)c(C)c1`, the Potency result is “inactive”. With `CCCCCCCC/C=C\CCCCCCCC(=O)OC(CO)CO` the entry was “inactive”; with `CCOc1ccccc1OCCN[C@H](C)Cc1ccc(OC)c(S(N)(=O)=O)c1`, “inactive”. As for `CC(C)=CCNc1ncnc2c1ncn2[C@@H]1O[C@H](CO)[C@@H](O)[C@H]1O`, the Potency is 11.9 µM (active).

For `c1coc(Cn2cccc2)c1`, the Potency entry is “inactive”. As to `CC(C)(C)c1ccc(C(=O)O)cc1`, the Potency result is “inactive”.

On to `CCCCCOC(=O)Nc1nc(=O)n([C@@H]2O[C@H](C)[C@@H](O)[C@H]2O)cc1F`, for which the Potency result is “inactive”. In the case of `COc1ccc(S(=O)(=O)Nc2nnc(CC(C)C)s2)cc1` it was “inactive”. In the case of `CCCNC(C)C(=O)Nc1c(C)csc1C(=O)OC` (stereo not given) it was “inactive”.

`NC(Cc1c[nH]c2ccccc12)C(=O)O` (stereo not given): the Potency entry was “inactive”.

On to `Cc1c(C)c2c(c(C)c1OC(=O)c1cccnc1)CC[C@@](C)(CCC[C@H](C)CCC[C@H](C)CCCC(C)C)O2`, for which the Potency result was “inactive”.

As for `CCOC(=O)OC(C)OC(=O)[C@@H]1N2C(=O)[C@@H](NC(=O)[C@H](N)c3ccccc3)[C@H]2SC1(C)C` (stereo not given in full), the Potency entry is “inactive”. With `CCN(CCC#N)c1ccccc1` the entry was “inactive”; with `Nc1ccn(C2CO[C@H](CO)O2)c(=O)n1` (stereo not given in full), “inactive”. In the case of `CC(C)=CC(C)(C)C` it was “inactive”.

In the case of `CCCCCCCCCCCCCBr`, the Potency result was “inactive”. In the case of `CC[C@H](C)C(=O)O[C@H]1C[C@H](O)C=C2C=C[C@H](C)[C@H](CC[C@@H](O)C[C@@H](O)CC(=O)O)[C@H]21` it was “inactive”. With `O=C1CCC/C=C\CCCCCCCCCC1` the entry was “inactive”. On to `COc1ccc(N=Nc2cc(C)c(N=Nc3ccc(S(=O)(=O)O)cc3)cc2OC)cc1`, for which the Potency result was “inactive”. With `CN(C)CCCN1c2ccccc2CCc2ccccc21` the entry was “inactive”; with `COc1ccc2cc(CCC(C)=O)ccc2c1`, “inactive”; with `CCNc1nc(NC(C)CC)nc(OC)n1` (stereo not given), “inactive”. Regarding `COC(OC)(C(=O)c1ccccc1)c1ccccc1`, the Potency result is “inactive”. On to `C1CCC2(CCCCO2)OC1`, for which the Potency result was “inactive”. In the case of `CC/C=C/CCCCCCCCCCOC(C)=O` it was “inactive”.

Turning to `CCCCCc1ccc(O)cc1`, the Potency result is “inactive”.

Turning to `COC(C(=O)O)c1ccccc1` (stereo not given), the Potency result was “inactive”. With `N#Cc1ccccc1O` the entry was “inactive”.

These data come from PubChem BioAssay (Tox21).
